Compounds with a hit are over-represented: about 3.6% of the library has one in this group of screens.
PLK1 PBD inh: qHTS for Inhibitors of PLK1-PDB (polo-like kinase 1 - polo-box domain): Primary Screen; AID 720504, 2013; Plk1 PBD binding of FITC phosphopeptide, fluorescence polarization; 2.8% of 360,000 active; Potency, µM, inactives show max response, negative = inhibition, actives largely listed as inhibitors; Serine/threonine-protein kinase PLK1 (Homo sapiens), P53350; also: potency is read from the fitted curve at half-maximal effect; series mostly up to about 57 µM; % is scaled to controls: 0 for no effect and ±100 for the full control effect; nearly all actives have a fitted effect of over 65% in size
Rango release inh: qHTS Assay for Inhibitors of RanGTP induced Rango (Ran-regulated importin-beta cargo) - Importin beta complex dissociation; 0.071% of 340,000 active; Biochemical FRET Rango-importin beta, RanGTP-induced dissociation; AID 540253, 2011; Potency, µM (doses to about 46.1 µM), for inactives: at the top dose activity change, negative = inhibition; calls by dose curve; also: potency is read from the fitted curve at half-maximal effect; % of control where 0% means no effect; nearly all actives have a fitted effect of over 45% in size
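Recombinant Rango FRET biosensor (EYFP–snurportin 1 IBB–cerulean CFP10) at 0.1 uM premixed with 0.25 uM importin beta in PBS, 1 mM DTT, 0.02% Tween-20, 0.1% BSA. Compound added 5 min; RanGTP-RCC1 (0.6 uM Ran, 2 mM GTP, 0.2 uM RCC1) then triggers release, read at 45 min.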
PI5P4Ka inh: qHTS for Inhibitors of phosphatidylinositol 5-phosphate 4-kinase (PI5P4K) | Phosphatidylinositol 5-phosphate 4-kinase type-2 alpha (Homo sapiens), P48426 | PI5P4Kalpha enzyme, ADP-Glo luminescence, 60 min; hits give low values | max response, % | 1.2% of 330,000 active | AID 652105, 2013; active = max response of -50% or lower; inconclusive = between -30% and -50%; inactive = -30% or higher; also: value at the top dose of about 77 µM; % is scaled to controls: 0 for no effect and ±100 for the full control effect
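Compounds were pin-transferred onto PI5P4Kalpha and substrate in HEPES pH 7.4 buffer with EGTA, CHAPS and 5% DMSO. ATP (5 microM final) started the reaction, which ran 60 minutes at room temperature before ADP-Glo detection.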
KAT2A inh: qHTS Assay for Inhibitors of GCN5L2. Potency, µM (highest dose often 58.9 µM), without a hit: at the highest dose activity change, negative = inhibition, hits mostly inhibitors. AID 504327, 2011. 0.21% of 390,000 active. Histone acetyltransferase KAT2A (Homo sapiens), Q92830. GCN5L2 HAT assay, ThioGlo1 CoA-SH fluorescence; also: potency is read from the fitted curve at half-maximal effect; % is scaled to controls: 0 for no effect and ±100 for the full control effect
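Enzyme at 20nM final was mixed with library compounds for 15 min at room temperature. Peptide H3(1-25) at 75uM, acetyl-CoA at 70uM and ThioGlo1 at 50uM were then added. Plates were read immediately and after 20 min (Ex340nm/Em540nm).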
VDR inhibitor: Inhibitors of the vitamin D receptor (VDR): qHTS. VDR-SRC2-3 peptide fluorescence polarization, 2 h. Potency, µM, without a hit: max response, negative = inhibition, hits mostly inhibitors. 0.93% of 400,000 active. AID 504847, 2011; also: potency is read from the fitted curve at half-maximal effect; % is scaled to controls: 0 for no effect and ±100 for the full control effect
Target sequence (P11473 whole entry, looked up): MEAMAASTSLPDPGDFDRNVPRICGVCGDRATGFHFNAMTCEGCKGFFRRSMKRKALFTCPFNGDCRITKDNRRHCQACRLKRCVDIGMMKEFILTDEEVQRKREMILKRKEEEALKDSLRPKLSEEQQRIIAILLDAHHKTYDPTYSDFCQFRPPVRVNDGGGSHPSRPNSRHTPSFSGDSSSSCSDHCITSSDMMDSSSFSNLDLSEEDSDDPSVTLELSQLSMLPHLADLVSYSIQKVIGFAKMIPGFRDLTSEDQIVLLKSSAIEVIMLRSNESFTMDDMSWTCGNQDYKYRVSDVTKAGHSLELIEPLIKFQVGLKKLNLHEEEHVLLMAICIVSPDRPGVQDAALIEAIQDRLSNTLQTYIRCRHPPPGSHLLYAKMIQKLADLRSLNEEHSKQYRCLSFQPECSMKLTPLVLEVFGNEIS
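Compounds are added to VDR with labelled SRC2-3 coactivator peptide and held 2 h at room temperature. Inhibition of the VDR–peptide interaction is then read as a change in fluorescence polarization.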
Rango-impB inh: qHTS Assay for Inhibitors of Rango (Ran-regulated importin-beta cargo) - Importin beta complex formation | Rango CFP/YFP FRET sensor + importin beta, 45 min | AID 540263, 2011 | Importin subunit beta-1 (Homo sapiens), Q14974 | Potency, µM (doses to about 92.2 µM), for the others: top-dose inhibition of complex formation | 0.031% of 340,000 active; calls by dose curve;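 also: potency is read from the fitted curve at half-maximal effect; 0% = DMSO wells and 100% = buffer wells lacking importin beta; nearly all actives have a fitted effect of over 15% in size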
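FRET biosensor (snurportin 1 IBB flanked by EYFP and cerulean), 50 nM, with compound 5 min, then 0.125 microM importin beta in PBS, 1 mM DTT, 0.02% Tween-20, 0.1% BSA. CFP/YFP ratio read after 45 min at room temperature; pre-read flags interference.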
TbPYK confirm: qHTS of Trypanosoma Brucei Inhibitors: Confirmatory Assay for Cherry-picked Compounds; shares compounds with PLK1 PBD inh; recombinant TbPYK, Kinase-Glo ATP luminescence; Potency, µM (doses to about 76.9 µM), for inactives: at the top dose activity change, negative = inhibition, usual class: inhibitors; 67% of 890 active; also: potency is read from the fitted curve at half-maximal effect; % is scaled to controls: 0 for no effect and ±100 for the full control effect; nearly all actives have a fitted effect of over 70% in size
TbPYK ADP-Glo: qHTS of Trypanosoma Brucei Inhibitors: Orthogonal Assay for Cherry-picked Compounds | 62% of 890 active | recombinant TbPYK, ADP-Glo luminescence, 60 min | Potency, µM (series often up to 76.9 µM), inactives show top-dose activity change, negative = inhibition, usual class: inhibitors | shares compounds with PLK1 PBD inh; also: potency is read from the fitted curve at half-maximal effect; % is scaled to controls: 0 for no effect and ±100 for the full control effect; nearly all actives have a fitted effect of over 75% in size
The depositor's hits bear a star; ? = inconclusive; nt = no result shown. Unless noted, calls follow the shape of the dose curve; as a rule, active = well fitted curve in the direction sought with a large enough effect; inconclusive = small, poorly fitted or top-dose-only effect, or another doubt; inactive = no such curve, though single readings can be large; an effect the other way counts as inactive or inconclusive.

SMILES	PLK1 PBD inh	Rango release inh	PI5P4Ka inh	KAT2A inh	VDR inhibitor	Rango-impB inh	TbPYK confirm	TbPYK ADP-Glo
COc1cc(/C=N/N2CCN(Cc3ccc(C)cc3)CC2)cc(OC)c1O	-5%	-13%	-12	0%	-23%	1%	22µM*	28µM*
CCc1cc2cc3c(cc2nc1SCC(=O)N1CCN(C(=O)c2ccco2)CC1)OCO3	-15%	11%	-5	-3%	-2%	1%	nt	nt
COc1ccc(C2NC(=O)c3sc(=S)n(-c4ccccc4)c3N2)cc1 (stereo not drawn)	?	-1%	-14	-3%	79µM*	1%	7.1µM*	13µM*
COc1ccc(-n2nnnc2Sc2ccc(S(=O)(=O)N3CCOCC3)cn2)cc1	9.5µM*	5%	-28	-6%	?	-4%	14µM*	18µM*
C=COC(=O)/C=C/C	nt	nt	nt	1%	-2%	nt	nt	nt
COc1ccc(C(=O)N/N=C/c2ccc(OC)c(COc3ccccc3)c2)cc1	2%	-11%	-2	-1%	-3%	0%	nt	nt
COc1ccc(OCC(O)Cn2c(NCCO)nc3c2c(=O)n(C)c(=O)n3C)cc1 (stereo not drawn)	nt	nt	nt	-7%	8%	nt	nt	nt
CCOC(=O)C(=C1Nc2ccccc2N1)n1c(-c2ccco2)nc2ccccc21	?	nt	-66*	nt	nt	nt	-72%	35µM*
Cc1cc(Br)ccc1NC(=O)CN(C)C(=O)Cn1c(=O)cnc2ccccc21	-15%	0%	-27	-8%	6%	4%	?	?
O=C(COC(=O)CSc1ccc([N+](=O)[O-])cc1)NCCc1ccccc1	?	2%	1	-2%	-19%	2%	nt	nt
Cc1ccc(N=c2ssnc2Cl)cc1	1.7µM*	-4%	-66*	20µM*	28µM*	-1%	6.3µM*	8.9µM*
COc1ccc(C(=O)CSc2nnc(-c3ccco3)c(-c3ccco3)n2)cc1	27µM*	1%	-57*	-27%	-20%	-5%	25µM*	35µM*
CC(C)CN(C(=O)CN1CCN(c2ccc(O)cc2)CC1)c1c(N)n(CC(C)C)c(=O)[nH]c1=O	-11%	20%	-12	-1%	-9%	-5%	?	?
CC1CCN(C(=O)Cn2cc(SCC(=O)NCC3CCCO3)c3ccccc32)CC1 (stereo not drawn)	-2%	-3%	-2	0%	-8%	3%	nt	nt
Oc1ccc(C2=NNC(=NCc3ccc4c(c3)OCO4)SC2)c(O)c1	-8%	-2%	-18	0%	-6%	?	nt	nt
NC(=O)CSc1nnc(-c2ccccc2)c(-c2ccccc2)n1	-9%	19%	-3	3%	3%	-12%	nt	nt
c1ccc2c(c1)CCNC2c1ccncc1 (stereo not drawn)	-10%	10%	6	4%	-4%	0%	nt	nt
Cc1ccc(OCC(=O)Nc2c(C(=O)c3ccc(Cl)cc3)oc3ccccc23)cc1C	nt	nt	nt	-5%	2%	nt	nt	nt
COc1cc2nc(SCC(=O)Nc3ccccc3C)n3nc(CCn4c(C)nc5ccccc54)nc3c2cc1OC	nt	nt	nt	-6%	4%	nt	nt	nt
CCOC(=O)c1ccc(NC(=O)CCc2c(C)nc3c(c(C)nn3-c3ccccc3)c2C)cc1	nt	nt	nt	-3%	11%	nt	nt	nt
CCOC(=O)C1CCCN(C(=O)c2ccc(-c3ccc([N+](=O)[O-])cc3)o2)C1 (stereo not drawn)	30µM*	0%	?	-7%	?	0%	?	?
Cc1ccc(C)n1-c1c(C(=O)NCCCN2CCN(c3ccc(F)cc3)CC2)sc2ncccc12	nt	nt	nt	-7%	6%	nt	nt	nt
CC1CCc2c(sc(Nc3nc4c(F)cccc4s3)c2C(N)=O)C1 (stereo not drawn)	-6%	?	?	-11%	-29%	?	8.9µM*	14µM*
O=C(CSc1nnc(-c2ccco2)n1CC1CCCO1)c1ccc(F)cc1 (stereo not drawn)	2.7µM*	12%	?	-3%	-29%	0%	?	40µM*
CCn1cc(/C=C/C(=O)Nc2ccn(Cc3c(F)c(F)cc(F)c3F)n2)cn1	-17%	13%	-6	-1%	?	5%	7.9µM*	13µM*
CCOC(=O)CCc1c(C)nc(SCCCn2c(=O)[nH]c3ccccc32)c(C#N)c1C	-16%	?	nt	-19%	7%	0%	5.6µM*	14µM*
Cc1ccc(O)c(NC2=C(Cl)C(=O)N(Cc3ccccc3)C2=O)c1	3µM*	-18%	-20	-7%	?	1%	16µM*	20µM*
COc1ccc(NC(=O)NCCn2nnc3cc(S(=O)(=O)N(C)C)ccc32)cc1	nt	nt	nt	-13%	3%	nt	nt	nt
O=[N+]([O-])c1ccc(N2CCCCC2)nc1N1CCCCC1	-7%	3%	5	-2%	2%	-3%	nt	nt
COc1ccc(C(=O)/C=C/c2ccc(OC)c(COc3ccc(F)cc3)c2)cc1	-4%	9%	nt	-10%	13%	0%	nt	nt

Bioassay records deposited in PubChem by National Center for Advancing Translational Sciences (NCATS).
